TDP1 cell noCPT = qHTS for Inhibitors of human tyrosyl-DNA phosphodiesterase 1 (TDP1): qHTS in cells in absence of CPT; Potency, µM (top dose mostly 46.2 µM), inactives show at the highest dose activity change, negative = growth inhibition, hits mostly inhibitors; DT40 Tdp1-/- hTDP1 cells, no CPT, ATP luminescence, 48 h; 420,000 compounds, 15% hits; further: on the % scale 0 is the no-effect control and ±100 the full control effect; nearly all actives have a fitted effect of over 55% in size
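Luminescent ATP content (CellTiter-Glo) served as the growth readout. Knockout chicken DT40 cells expressing human TDP1 were exposed to compounds without camptothecin for a minimum 48 hr at 37 °C.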
S2 tox = Viability Counterscreen for Primary qHTS for Inhibitors of ATXN expression; S2 cells (HEK-293 line with an ATXN2-luciferase reporter) viability, CellTiter-Fluor protease fluorescence, 24 h; Potency, µM (top dose mostly 56.7 µM), usual class: cytotoxic; 400,000 compounds, 0.49% hits; AID 651635, 2014; further: nearly all actives have a fitted effect of over 40% in size
HepG2 tox = qHTS for Inhibitors of TGF-b: Cytotox Counterscreen. AID 588856, 2011. Potency, µM (titrated, usually from 46.1 µM), without a hit: top-dose activity change, negative = cytotoxicity, hits mostly cytotoxic. HepG2 CAGA-GFP viability, ATP luminescence, 18 h. 410,000 compounds, 0.76% hits
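CellTiter-Glo luminescence gave cytotoxicity after 18 hours at 37 degrees C. The cells were HepG2 CAGA-GFP in 1% FBS DMEM, stimulated with 500 pg/mL TGF-beta after compound addition. %Activity was normalised to no-cell wells (complete cell-killing) and DMSO (no toxicity), and curves were fitted and classified.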
DT40 TDP1 CPT = qHTS for Inhibitors of human tyrosyl-DNA phosphodiesterase 1 (TDP1): qHTS in cells in presence of CPT; AID 686979, 2013; chicken DT40 Tdp1-/-;hTDP1 cells + 20 nM CPT, ATP luminescence, 48 h; 420,000 compounds, 12% hits; Potency, µM (titrated, usually from 46.2 µM), without a hit: at the highest dose activity change, negative = growth inhibition, hits mostly inhibitors; further: on the % scale 0 is the no-effect control and ±100 the full control effect; nearly all actives have a fitted effect of over 55% in size
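Chicken DT40 Tdp1-/- cells complemented with human TDP1, 400 cells/well, exposed to compounds plus 20 nM camptothecin for at least 48 h at 37 C; viability read as ATP content by CellTiter-Glo luminescence.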
TGFb SMAD3 inh = qHTS for Inhibitors of TGF-b; HepG2 CAGA-GFP TGF-b/SMAD3 reporter, GFP fluorescence, 18 h; TGF-beta stimulated, 500 pg/mL final; Potency, µM (top dose mostly 46.1 µM), for inactives: at the top dose activity, negative = inhibition, actives largely listed as inhibitors; 410,000 compounds, 1.2% hits; further: on the % scale 0 is the no-effect control and ±100 the full control effect; nearly all actives have a fitted effect of over 65% in size
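GFP signal (ex488/em500-530) from TGF-beta-stimulated HEPG2 CAGA-GFP cells, 500 pg/mL final, 18 h at 37 degrees C in DMEM plus 1% FBS, normalized to unstimulated and DMSO-stimulated controls.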
ATXN2 expr inh = Primary qHTS for Inhibitors of ATXN expression; Potency, µM (titrated, usually from 57 µM), without a hit: at the highest dose activity change, negative = inhibition, hits mostly inhibitors; 360,000 compounds, 0.72% hits; AID 1745845, 2022; HEK-293 ATXN2-luciferase reporter, luminescence, 24 h; further: on the % scale 0 is the no-effect control and ±100 the full control effect; nearly all actives have a fitted effect of over 55% in size
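ATXN2-luciferase reporter cells (luciferase flanked by upstream and downstream ATXN2 gene portions) were treated 24 h at 37 °C with compounds at up to 57 uM. SteadyGlo luminescence gave expression; GF-AFC fluorescence gave viability.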
Starred values were filed as active, the others as inactive; i = inactive; ? = inconclusive; . = no result shown; [ ] = dose if it differs, or a comment. Compounds with a hit are over-represented: about 17% of the library has one in this group of screens. The call rests on the fitted dose curve; in most records, active means well fitted curve in the direction sought with a large enough effect; inconclusive means small, poorly fitted or top-dose-only effect, or another doubt; inactive means no such curve, though single readings can be large; an effect the other way counts as inactive or inconclusive. Potency means the concentration at half of the fitted maximal effect.

SMILES | TDP1 cell noCPT | S2 tox | HepG2 tox | DT40 TDP1 CPT | TGFb SMAD3 inh | ATXN2 expr inh
Cc1ccc(CNC(=O)CS(=O)(=O)CC(=O)O)cc1 | 31% | i | -34% | -1% | 2% | 9%
O=S(=O)(Nc1ccc(N2CCOCC2)cc1)c1cc(Cl)ccc1Cl | 12µM* | i | -22% | -14% | 0% | -10%
Cn1cc(SCC(=O)NCc2ccc(F)cc2)c2ccccc21 | 1% | i | 4% | 10% | ? | -9%
CCS(=O)(=O)N1CCc2cc(C(=O)Nc3cc(Cl)ccc3C)ccc21 | 23µM* | i | -19% | 29µM* | 22% | -24%
N/C(=N\C(=S)Nc1ccc2c(c1)OCO2)c1ccccc1 | ? | ? | -3% | ? | -11% | 60%
CC(C)C[C@@H](C(=O)N[C@@H](C(=O)O)c1ccccc1)N1C(=O)N2CCc3c([nH]c4ccccc34)[C@@]2(C)C1=O | -14% | i | -2% | 2% | 10% | -2%
OCCC1CN(Cc2cc(F)ccc2-n2cccn2)CCN1Cc1ccc(F)cc1 (stereo not given) | -30% | i | -11% | ? | 2% | -15%
CC(C)(C)NC(=O)C(c1ccc(-c2ccccc2)cc1)N(C[C@H]1CC[C@@H]([C@@H]2CC[C@H](CO)O2)O1)C(=O)c1ccc(C(C)(C)C)cc1 (stereo not given in full) | 21µM* | 20µM* | -96% | ? | ? | -28%
Cc1ccc(S(=O)(=O)c2nc(S(C)(=O)=O)sc2N2CCC(C)CC2)cc1 | 15µM* | i | -8% | 15µM* | -8% | -6%
CCOC(=O)C(Cc1nc(OCc2ccccc2)cc(OCc2ccccc2)n1)=NO | ? | ? | -80% | ? | ? | ?
CCNC(=O)C1(C)CCCN(Cc2ccc3ccccc3c2Br)C1 (stereo not given) | 18µM* | i | -33% | ? | ? | ?
Cc1ccc([C@H]2N[C@]3(CCCN(Cc4ccccc4)C3=O)[C@H]3C(=O)N(C)C(=O)[C@@H]23)cc1 | ? | i | 15% | -17% | -5% | -1%
CCOc1ccc(-n2c(=O)c3c(C)c(C)sc3n(Cc3ccc(C(C)(C)C)cc3)c2=O)cc1 | ? | i | -12% | 21µM* | 13% | ?
O=C(CCCCC(=O)NN=Cc1ccc(Cl)cc1)NN=Cc1ccc(Cl)cc1 | ? | . | 0% | ? | -3% | ?
Fc1ccc(CSc2nnc3ccc(-c4ccncc4)nn23)cc1 | 26% | i | 2% | -1% | 8% | -2%
CCn1c(SCC(=O)N2CCN(c3ccccc3)CC2)nc2c(c1=O)SC(C)C2 (stereo not given) | 21µM* | ? | -20% | ? | -16% | ?
CCC(Sc1nc2cc3c(cc2c(=O)n1Cc1ccco1)OCO3)C(=O)Nc1ccccc1OC (stereo not given) | 8.2µM* | . | -9% | 8.2µM* | -3% | .
COCCOC(=O)c1[nH]c2c(c1C)C(=O)CC(c1cc(OC)ccc1OC)C2 (stereo not given) | 2.6µM* | i | -23% | 2.9µM* | -25% | -18%
Cc1ccc(NC(=O)c2c(C)oc3ccc(O)c(CN4CCOCC4)c23)c(C)c1 | -17% | i | -1% | -15% | 30% | 5%
Cc1ccccc1CN1CC2=C(CCN(Cc3ccccc3)C2=O)N2CCN=C12 | 1.3µM* | i | -19% | 0.58µM* | 12% | ?
CC(NC(=O)c1cccc(S(=O)(=O)N2CCN(Cc3ccccc3)CC2)c1)c1ccccc1Cl (stereo not given) | ? | i | 0% | ? | -6% | -13%
Cc1ccc(O)c(N=Nc2nccs2)c1 | 0.92µM* | ? | -31% | 1.2µM* | ? | ?
O=C(Nc1ccc(S(=O)(=O)Nc2ncccn2)cc1)C1CC(=O)N(c2ccc(Cl)cc2)C1 (stereo not given) | 4% | i | -4% | 4% | -5% | -16%
